This note sets out measurements from PubChem BioAssay (NCI).

Common to all, as to assay: NCI-60 one-dose screen, 48 h (100 = growth as untreated, 0 = no growth, -100 = all killed)
Settings in all cases: 10 µM unless noted

Experiment [1] concerns SR leukemia.
Experiment [2] deals with RPMI-8226 leukemia.
In experiment [3] the test system is OVCAR-8 ovarian.
For experiment [4], the system named is OVCAR-5 ovarian.
Experiment [5] deals with OVCAR-4 ovarian.
The subject of experiment [6] is SK-OV-3 ovarian.
Experiment [7] relates to IGROV1 ovarian.
The subject of experiment [8] is OVCAR-3 ovarian.
Experiment [9] has as its system HS 578T breast.
Experiment [10] relates to NCI/ADR-RES ovarian.

The panel holds about 83,000 compounds, 20% with a hit somewhere; the sample as a whole holds those more often.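 Single-dose data. Exposure time 48 hours. Values below 10 considered active.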 A number with no mark means an inactive call. The source made the active and inactive calls.

On to `Cc1c2c(cc[n+]1Cc1ccccc1)c1ccc(OCc3ccccc3)cc1n2Cc1ccccc1`, for which the growth in experiment [1] was -52.5% (active); in experiment [2], -21.6% (active); in [3], -70.9% (active); in [4], 13.5%; in [5], -3.79% (active); in experiment [6] it was 7.67% (active). The growth in experiment [7] was -65.1% (active); in experiment [8], -97.1% (active); in experiment [9], -35.9% (active); in experiment [10] it was 65%.
Turning to `Cc1ccc2[nH]c(=O)cc(-n3nncc3COc3ccc(C=O)cc3)c2c1`, the growth was 102% in experiment [1]; 102% in [2]; 107% in experiment [3]; 101% in experiment [4]; 104% in experiment [5]; 107% in [6]. The growth in [7] is 106%; in experiment [8], 102%; in experiment [9] it was 96.7%; in [10] it was 109%.
In the case of `Brc1ccc(C2CC(c3cccc(Nc4ccncc4)c3)=NN2c2ccccc2)cc1` (stereo not given), the growth was 4.53% (active) in [1]; 50.5% in experiment [2]; 77.6% in [3]; 89.3% in experiment [4]; 70.3% in experiment [5]; 84.4% in experiment [6]. In addition, the growth is 58.3% in experiment [7], 80% in [8], 90.9% in experiment [9] and 79.2% in experiment [10].
`Cn1c(COC(=O)N2CCCCC2)nc2c(N3CCOCC3)nc(-c3ccccc3)nc21`: the growth in experiment [1] was 0.966% (active); in experiment [2] it was -29.5% (active); in experiment [3] it was -6.61% (active); in experiment [4] it was -79.8% (active); in [5], -78.4% (active); in experiment [6] it was 60.2%. For the same compound, the growth in [7] is -80.6% (active); in experiment [8], -85.3% (active); in [9], -36.1% (active); in experiment [10], -8.64% (active).
Consider `CCC(C)N(CCNc1cc(OC)cc2cccnc12)CCC(C)C` (stereo not given), for which the growth is 51.8% in experiment [1]; 94.1% in experiment [2]; 86.6% in [3]; 102% in experiment [4]; 26% in [5]; 68.3% in experiment [6]. Moreover, the growth in experiment [7] was 66.4%; in [8] it was 64%; in [9], 82.9%; in [10], 85.5%.
Take `CCOC(=O)c1c(C)nc2c(c1N)C(=O)C(=O)N2Cc1ccc(C(F)(F)F)cc1`: the growth in experiment [1] is 23.3%; in [2], 27.2%; in [3], 63.3%; in [4], 91.7%; in [5], 69.3%; in experiment [6], 82.9%. Besides, the growth in experiment [7] was 62.5%; in [8], 18%; in experiment [9], 65.7%; in [10], 17.7%.
As for `C(=C\c1n(Cc2ccc3ccccc3c2)c(-c2ccccc2)c(-c2ccccc2)[n+]1Cc1ccc2ccccc2c1)/c1ccccc1`, the growth in experiment [1] was -37.4% (active); in experiment [2], -43.9% (active); in experiment [3], -65.3% (active); in [4] it was -95% (active); in [5], -85.8% (active); in experiment [6], -60.1% (active). For the same compound, the growth in experiment [7] was -81.4% (active); in experiment [8], -90.3% (active); in [9] it was -42.8% (active); in [10] it was 8.24% (active).
For the compound `COc1cc(NCC(O)CN(CC(C)C)CC(C)C)c2nc(C)ccc2c1` (stereo not given), the growth is 102% in experiment [1]; 99.4% in experiment [2]; 87.2% in [3]; 122% in experiment [4]; 40.2% in experiment [5]; 75.2% in [6]. For the same compound, the growth in experiment [7] is 86.9%; in experiment [8] it was 53.2%; in experiment [9], 85.1%; in experiment [10] it was 92%.
Turning to `COc1ccc(C(=O)c2cc3c(N)c(C(=O)Nc4cccc(Cl)c4C)sc3nc2C)cc1`, the growth is -27.1% (active) in experiment [1]; 1.21% (active) in experiment [2]; 5.92% (active) in [3]; 40.9% in experiment [4]; 39.2% in experiment [5]; 25.9% in [6]. In addition, the growth in experiment [7] was 24.8%; in experiment [8], -5.77% (active); in [9], 15%; in experiment [10], 8.86% (active).
For the compound `FC(F)(F)c1cccc(Oc2ccc(Nc3ncnc4ccc(OCCCN5CCOCC5)cc34)cc2Cl)c1`, the growth in experiment [1] is 10.4%; in experiment [2], 32%; in [3], 56.1%; in experiment [4] it was 59.7%; in experiment [5], 43.7%; in experiment [6], 22.1%. Further, the growth was 12.2% in experiment [7], 51.6% in experiment [8], 72.4% in experiment [9] and 49.9% in [10].
Take `C=CCn1c(SCC(=O)Nc2ccc(C(=O)/C=C/c3cc(OC)c(OC)c(OC)c3)cc2)nnc1-c1cc(OC)c(OC)c(OC)c1`: the growth in [1] is -5.4% (active); in experiment [2], -32.3% (active); in experiment [3], 28.4%; in [4], 95%; in experiment [5] it was 55.2%; in [6], 76.5%. Further, the growth was 22.2% in experiment [7], -21% (active) in [8], 69% in experiment [9] and 73% in experiment [10].
As for `Clc1ccc2c(c1)c(-c1ccccc1)nc1nncn12`, the growth is 83.8% in experiment [1]; 103% in experiment [2]; 106% in experiment [3]; 115% in experiment [4]; 121% in experiment [5]; 107% in experiment [6]. The growth in experiment [7] was 109%; in [8] it was 110%; in [9] it was 106%; in experiment [10], 101%.
With `C=C1C(=O)O[C@H]2[C@H]1CC/C(CNC(=O)/C=C/c1ccccc1F)=C\CC[C@@]1(C)O[C@@H]21`, the growth in experiment [1] was 8.95% (active); in [2] it was -2.96% (active); in [3], 4.58% (active); in [4], 27.7%; in experiment [5], 9.27% (active); in [6], 96.6%. Moreover, the growth in experiment [7] is 15%; in experiment [8], -62.7% (active); in experiment [9], 58.2%; in experiment [10], 77.7%.
Regarding `CC1(C)CN(Cc2ccccc2)CCN1Cc1ccccc1`, the growth in [1] is 95.8%; in experiment [2], 98%; in [3], 104%; in experiment [4], 103%; in experiment [5], 113%; in [6], 122%. In addition, the growth in experiment [7] is 101%; in [8] it was 106%; in [9] it was 99.1%; in experiment [10], 105%.
For the compound `Cc1ccc(-c2csc(/N=C3\C(=O)Nc4ccccc43)n2)cc1`, the growth in [1] was -30.2% (active); in experiment [2], -20.2% (active); in experiment [3], 16.3%; in experiment [4], 60.8%; in experiment [5] it was 36%; in experiment [6], 32.4%. The growth in [7] was 25.3%; in [8], -10.7% (active); in experiment [9], 31.2%; in experiment [10] it was 81%.
Take `COc1ccc2c(c1)c(CC(=O)NCCOCCOCC(=O)Nc1ccc(OC)c(C(N)=O)c1O)c(C)n2C(=O)c1ccc(Cl)cc1`: the growth is 90.2% in [1]; 96.9% in experiment [2]; 90.3% in [3]; 112% in experiment [4]; 93.7% in experiment [5]; 109% in [6]. In addition, the growth in [7] is 93.9%; in experiment [8], 103%; in experiment [9] it was 105%; in [10], 91.6%.
Turning to `CC[C@@]12C=CCN3CC[C@]4(c5cc(NC(=O)COc6cc(OCC(=O)Nc7cc8c(cc7OC)N(C)[C@H]7[C@@](O)(C(=O)OC)[C@H](OC(C)=O)[C@]9(CC)C=CCN%10CC[C@]87[C@@H]%109)cc7oc(-c8ccccc8)cc(=O)c67)c(OC)cc5N(C)[C@@H]4[C@](O)(C(=O)OC)[C@H]1OC(C)=O)[C@H]32`, the growth in [1] is 10.6%; in experiment [2], 8.92% (active); in [3], 28.8%; in experiment [4], 30.2%; in experiment [5], 28.8%; in [6], 23.5%. The growth in experiment [7] was -70% (active); in experiment [8], -26.8% (active); in [9], 39.4%; in experiment [10], 95.5%.
Consider `CCOC(=O)c1c(O)cc(-c2ccccc2)cc1-c1sc(N(C)Cc2ccccc2)nc1Cl`, for which the growth was 93.4% in experiment [1]; 95.2% in experiment [2]; 97.8% in experiment [3]; 89.4% in experiment [4]; 102% in experiment [5]; 95.7% in [6]. Also, the growth was 108% in experiment [7], 106% in experiment [8], 88.6% in experiment [9] and 102% in [10].
`O=C1c2ccccc2C(=O)c2c(NCCN=Cc3ccccc3O)cccc21`: the growth is -33.2% (active) in experiment [1]; 78.8% in experiment [2]; 21% in [3]; 78.9% in experiment [4]; 72.1% in experiment [5]; 56.9% in [6]. Besides, the growth in experiment [7] is 51.9%; in [8] it was 72.3%; in [9] it was 43.4%; in experiment [10], 59.9%.
For `N#C/C(=C\c1ccc(Br)cc1)n1nnc2cccc(F)c21`, the growth in [1] was 10.1%; in experiment [2], -19.6% (active); in [3] it was 8.42% (active); in experiment [4], 10.5%; in experiment [5] it was 17.5%; in [6], 78.3%. In addition, the growth is 4.13% (active) in experiment [7], -31.5% (active) in experiment [8], -11.1% (active) in experiment [9] and 3.27% (active) in experiment [10].
For the compound `Fc1ccc(C2CC(c3cccc(Nc4ccncc4)c3)=NN2c2ccccc2)cc1` (stereo not given), the growth in experiment [1] was 2.49% (active); in [2] it was 1.2% (active); in experiment [3], 55.1%; in [4] it was 85.3%; in [5], 51.9%; in [6], 70.8%. Further, the growth is 44% in experiment [7], 64% in [8], 73.1% in experiment [9] and 73% in experiment [10].
With `COc1ccc(-c2nc(SC)nc(N3CCOCC3)c2C#N)cc1`, the growth in [1] was 78.9%; in experiment [2], 91.2%; in experiment [3], 98.1%; in [4], 99.7%; in experiment [5] it was 100%; in experiment [6] it was 89.4%. Moreover, the growth is 85% in experiment [7], 98.5% in experiment [8], 98.4% in experiment [9] and 94% in experiment [10].
Turning to `COc1cc(C2CC(c3cccc(Nc4ccncc4)c3)=NN2c2ccc(Cl)cc2)cc(OC)c1OC` (stereo not given), the growth in [1] is 2.48% (active); in experiment [2], -18.7% (active); in [3] it was -26.5% (active); in experiment [4] it was 72.1%; in experiment [5], 6.52% (active); in experiment [6], 64.5%. For the same compound, the growth in [7] is 4.16% (active); in experiment [8], -25.3% (active); in experiment [9], 27.8%; in experiment [10], 42.7%.
As for `O=C1NC(=S)NC(=O)C1=Cc1cccc(C=C2C(=O)NC(=S)NC2=O)c1`, the growth in experiment [1] is 96.9%; in experiment [2], 101%; in [3], 104%; in [4], 110%; in experiment [5] it was 105%; in experiment [6], 110%. Moreover, the growth in experiment [7] was 107%; in [8], 108%; in [9] it was 103%; in experiment [10], 102%.
In the case of `CCCc1cc2c(cc1Br)OCO2`, the growth in experiment [1] is 111%; in [2], 113%; in experiment [3], 96.1%; in experiment [4], 96.5%; in [5] it was 114%; in experiment [6], 103%. Also, the growth is 111% in experiment [7], 113% in [8], 99.8% in experiment [9] and 98.5% in [10].
For `C#CC(=O)Nc1cccc(Nc2nc3c(c(NCc4ccccc4)n2)CCCC3)c1`, the growth was -27% (active) in experiment [1]; -23.7% (active) in [2]; -89.6% (active) in experiment [3]; -45% (active) in experiment [4]; -95.3% (active) in [5]; -98.5% (active) in experiment [6]. Moreover, the growth in experiment [7] is -42.6% (active); in [8], -82.9% (active); in experiment [9], -5.41% (active); in experiment [10], 5.07% (active).
